# The source holds several records for some structures; these can differ, active in one and inactive in another. Activity calls are given as the source filed them. How the source made its calls: active means hit-call score of the fitted dose curve at least 0.9, where 1 is the maximum; inactive means score below 0.9.
# Assay: ATG_NFI_CIS: Attagene CIS-FACTORIAL HepG2 Assay for human Nuclear Factor I (NFI) (AID 2282989)
# Details: HepG2 cis-regulatory reporter, NFI response element transcription; actives raise or lower the signal
# Method: ATG_CIS is a cell-based, multiplexed-readout assay that uses HepG2, a human liver cell line, with measurements taken at 24 hours after chemical dosing in a 24-well plate.ATG_NFI_CIS is one of 52 assay component(s) measured or calculated from the ATG_CIS assay. It is designed to make measurements of mRNA induction, a form of inducible reporter, as detected with fluorescence intensity signals by Reverse transcription polymerase chain reaction (RT-PCR) and Capillary electrophoresis technology.Data from the assay component ATG_NFI_CIS was analyzed into 1 assay endpoint. This assay endpoint, ATG_NFI_CIS, was analyzed with bidirectional fitting relative to DMSO as the negative control and baseline of activity. Using a type of inducible reporter, measures of mRNA for gain or loss-of-signal activity can be used to understand the reporter gene at the transcription factor-level as they relate to the gene NFIA. Furthermore, this assay endpoint can be referred to as a primary readout, because this assay has produced multiple assay endpoints where this one serves a reporter gene function. To generalize the intended target to other relatable targets, this assay endpoint is annotated to the dna binding intended target family, where the subfamily is nuclear factor I.
# Human liver HepG2 cells are transiently transfected with multiple reporter transcription units (MRTUs) in 6-well plates using FuGene 6 reagent (Roche; 3 ml FuGene/1 mg DNA). The MRTU constructs are regulated by a cis-regulating element (promoter). […] A major difference between the CIS and TRANS system is that in CIS activities of endogenous TFs are measured, whereas the TRANS assay evaluates changes in activities of exogenous, chimeric NR-Gal4 proteins. […] At the end of 24 hour incubation, total RNA was isolated using TriZol reagent (Invitrogen). The isolated RNA is then reverse-transcribed using oligo(dT) primer and Mo-MLV reverse transcriptase (Invitrogen) with DNAse I (Ambion) treatment for 30 min. The one-tenth of the produced cDNA was amplified by PCR using Taq DNA polymerase (Invitrogen) and two reporter sequence-specific primers. The PCR products were fluorescently labeled by primer extension with 6-arboxyfluorescein (6-FAM) 5'-labeled reporter sequence-specific primer (2 min at 95 C, 20 s at 68 C and 10 min at 72 C) and these products were digested with 5U of HpaI (New England Biolabs) for 2h at 37 C. The fragments were purified using Qiaquick PCR columns (Qiagen), analyzed on an ABI 3130xL genetic analyzer (Applied Biosystems) with peak positions identified by using a set of X-rhodamine (ROX)-labeled MapMarker1000 molecular weight standards (BioVentures). The raw capillary electrophoresis data was processed using Attagraph software (Attagene).
SMILES,outcome,AC50
CC(=O)CC(C)(C)O,inactive,–
CC[C@H](C)[C@@H](C(=O)O)n1sc2ccccc2c1=O,inactive,–
Cc1cc(CCN2CCN(c3nsc4ccccc34)CC2)cc2c1NC(=O)CC2(C)C,inactive,–
CC(=O)NC1(c2cccc(F)c2)CCN(CC[C@@]2(c3ccc(Cl)c(Cl)c3)CN(c3ccccc3)C(=O)CO2)CC1,–,41.7 µM (active)
COc1ccc([N+](=O)[O-])cc1N,inactive,–
FC(F)(I)C(F)(F)C(F)(F)C(F)(F)C(F)(F)C(F)(F)I,inactive,–
O=C(O)c1ccccc1C(c1ccc(O)cc1)c1ccc(O)cc1,inactive,–
CCCCCCCCOC(=O)CCCCCCCCC(=O)OCCCCCCCC,inactive,–
CC(C)(C)c1cccc(C(C)(C)C)c1O,–,159 µM (active)
CCc1nn(C2CCCCC2)c2cc(C3(C#N)CCC(C(=O)O)CC3)ccc12 (stereo not given),inactive,–
C[C@@H]1C[C@H]2[C@@H]3CCC4=CC(=O)C=C[C@]4(C)[C@@]3(F)[C@@H](O)C[C@]2(C)[C@@]1(O)C(=O)COP(=O)(O)O,inactive,–
CCCOc1sc(C(=O)N2CCC(c3cc(CN)ccc3F)CC2)c(C)c1Br,inactive,–
COc1cc(CCC(=O)CC(=O)CCc2ccc(O)c(OC)c2)ccc1O,inactive,–
OC1CCC(C2CCCCC2)CC1 (stereo not given),inactive,–
Cc1cc(C)c(O)c(C)c1,inactive,–
CCCCC[C@H](O)CC(=O)CCc1ccc(O)c(OC)c1,inactive,–
O=[N+]([O-])c1ccc(O)cc1,inactive,–
NC(=O)N(O)[C@@H]1C=C[C@H](Oc2cccc(Oc3ccc(F)cc3)c2)C1,inactive,–
CC(C)CCCCCCOC(=O)CCCCC(=O)OCCCCCCC(C)C,inactive,–
O=C1OC2(c3ccccc31)c1cc(Br)c(O)c(Br)c1Oc1c2cc(Br)c(O)c1Br,inactive,–

SMILES,outcome,AC50
Cc1ccc(S(=O)(=O)O)c(C)c1,inactive,–
c1ccc2cc3c(ccc4ccccc43)cc2c1,inactive,–
Oc1cc2ccccc2c2ccccc12,inactive,–
CCCOC(=O)c1ccc(O)cc1,inactive,–
CCCCCCCCCCCCN1CCCC1=O,inactive,–
c1ccc2c(c1)Cc1ccccc1-2,inactive,–
O=C(OCCOCCOC(=O)c1ccccc1)c1ccccc1,inactive,–
CCCCC(CC)COC(=O)CCCCC(=O)OCc1ccccc1 (stereo not given),inactive,–
C=C(C)C(=O)OCCC(F)(F)C(F)(F)C(F)(F)C(F)(F)C(F)(F)C(F)(F)F,inactive,–
Nc1cccc2c(N)cccc12,inactive,–
CN1CCN(c2ccccc2/C=C2\SCCN(c3ccc(Cl)c(Cl)c3)C2=O)CC1,inactive,–
CCC(=C(c1ccc(O)cc1)c1ccc(OCCN(C)C)cc1)c1ccccc1,inactive,–
CCCCCCCCCCCCCCCS(=O)(=O)Oc1ccccc1,inactive,–
CC(C)(C)c1cc(C(C)(C)C)c(O)c(C(C)(C)C)c1,inactive,54.2 µM (active)
CCCCCCCCCCCCc1ccccc1S(=O)(=O)O,inactive,–
C#C[C@]1(O)CC[C@H]2[C@@H]3CCC4=CC(=O)CC[C@@H]4[C@H]3CC[C@@]21C,inactive,–
CCC(C)(C)C1CCC(O)CC1 (stereo not given),inactive,–
CCN(CC)CCNc1ccc(CNC=O)c2sc3ccc(OC)cc3c(=O)c12,–,0.843 µM (active)
CCCCCCC(=O)O,inactive,–
